Source: ChEMBL document CHEMBL3433997, “St. Jude Leishmania screening dataset” (2016)

Target: Hexose transporter 1 (Plasmodium falciparum) (UniProt O97467)
Assay: ST_JUDE_LEISH: Cytotoxicity at 2uM final concentration against transgenic Leishmania Mexicana promastigotes LmPfHT that are glucose transport deficient and complemented with the Plasmodium falciparum hexose transporter. Activity is measured by DNA content using SYBR green in vitro
Format: functional

| SMILES | inhibition [%] |
| --- | --- |
| O=C(/C=C/c1ccc(Cl)c(Cl)c1)NCCCCN1CCC(c2c[nH]c3ccccc23)CC1 | 0.39 |
| O=C(NCCN1CCCC1)c1cccc(-c2ccc(-c3nc4cc(F)ccc4[nH]3)cc2)c1 | -0.39 |
| CC1(C)N=C(N)N=C(N)N1OCc1cc(Cl)c(CON2C(N)=NC(N)=NC2(C)C)cc1Cl | 1 |
| CC(C)CCCC(C)(C)NC[C@@H](O)[C@H](Cc1ccccc1)NC(=O)c1cc(NC(C)C)cc(N2CCCCS2(=O)=O)c1 | -1.58 |
| N=C(N)Nc1ccc(OCCCCCOc2ccc(NC(=N)N)cc2)cc1 | 20.2 |
| Cc1cc(OCCCN2CCC(NS(=O)(=O)c3cc(Br)c(Cl)s3)CC2)c2ccccc2n1 | -0.46 |
| CN1CCN(c2cc3c(cc2Cl)CCN3C(=O)Cc2ccc(Cl)c(NC(=O)Nc3cccc(C#N)c3)c2)CC1 | -0.51 |
| Cc1cc(C2CCN(CCCCNC(=O)c3ccc(NC(=O)c4ccc(Cl)cc4)cc3)CC2)c(C)cc1OC(C)C | -1.19 |
| O=C(Nc1ccc(Cl)c(Cl)c1)N[C@H]1CCN(CCCCCNC(=O)C2CC2c2ccc(Cl)c(Cl)c2)C1 (stereo not given in full) | 8.71 |
| COc1ccc2ncc(F)c(CCN3C[C@H](CNCc4cc(C#N)c5c(c4)OCCO5)[C@H](O)C3)c2n1 | 8.03 |
| Cc1cccc(C(O)CNc2ccnc(Nc3cccc(-c4csc(C)n4)c3)n2)c1 (stereo not given) | 4.04 |
| COc1ccc(C(=O)N2CCC(CN3CCOC(c4ccccc4)(c4ccccc4)C3)CC2)cc1 | 2.13 |
| SC(=Nc1ccc(Cl)c(Cl)c1)NN=Cc1ccccn1 | 1.69 |
| COc1ccc(-c2cccc(NC(=O)c3ccc(F)cc3)c2)cc1CNC(C)C | 3.31 |
| COc1ccc2nccc([C@@H](O)CN3CCC(NCc4ccc5cccc(O)c5n4)CC3)c2c1 | 7.94 |
| c1ccc2c(c1)ncc1c3ccccc3[nH]c21 | 7.76 |
| Nc1nc(N)c2c(Cl)c(CNc3cccc(C(=O)O)c3)ccc2n1 | 2.84 |
| COc1ccc(Cn2c(SCc3ccc(C)cc3)nc3cc(OC)c(OC)cc3c2=N)cc1Cl | -4.17 |
| COc1ccc(CNCc2ccccc2)cc1-c1ccc(S(=O)(=O)NCCN2CCCC2)cc1 | 1.76 |
| O=C(NC1CC1)c1ccc(Cn2c(SCc3cccc([N+](=O)[O-])c3)nc3ccccc3c2=O)cc1 | 0.54 |

| SMILES | inhibition [%] |
| --- | --- |
| O=C(Nc1ccc(Oc2ccccc2)cc1)N(Cc1ccc(-c2cccc(CN3CCNCC3)c2)cc1)C1CCN(Cc2ccccc2)CC1 | 3.12 |
| CC1CCN(CC[C@H]2CCCN2S(=O)(=O)c2cccc(NC(=O)c3cc4ccccc4s3)c2)CC1 | 6.97 |
| COc1cc(Cc2cnc(N)nc2N)cc(OCC(C)(C)C(=O)O)c1OC | -1.08 |
| CCc1ccc(NC(=O)c2ccc(CN3CCCN(Cc4cccc(C)c4)CC3)cc2)cc1 | 9.33 |
| N#Cc1cccc(C(=O)NC2CCN(CCCCCNC(=O)/C=C/c3ccc(Cl)c(Cl)c3)CC2)c1 | 5.26 |
| COc1ccc(CN2CCC(CNCCc3ccccc3Oc3ccccc3)CC2)cc1 | -1.31 |
| c1ccc(CCNc2nc(NCC(c3ccccc3)c3ccccc3)c3nc[nH]c3n2)cc1 | 3.7 |
| O=c1c(Br)ccccc1Br | 3.16 |
| COCC(C)n1c(SCC(=O)Nc2cc(C(F)(F)F)ccc2Cl)nc2ccccc2c1=O (stereo not given) | 4.88 |
| Cc1nc(N)nc(N)c1-c1cc(Cl)c(Cl)c(Cl)c1 | 0.89 |
| Cc1cc(C)c(NC(=O)N[C@H]2CCN(CCCCCNC(=O)/C=C/c3ccc(Cl)c(Cl)c3)C2)c(C)c1 | -0.95 |
| Nc1ccc(-c2ccc(NC(=O)Nc3ccccc3)cc2)cn1 | 2.5 |
| O=C(NC1CCN(Cc2ccccc2)CC1)c1ccc(-c2nc3cc(Cl)c(F)cc3[nH]2)cc1 | 0.15 |
| Fc1ccc(C=NN=c2cc[nH]c3ccccc23)cc1 | 13.4 |
| N=C(N)c1ccc2[nH]c(SCc3ccccc3)nc2c1 | 1.38 |
| O=C(NCCN1CCCC1)c1cccc(-c2ccc(-c3nc4ccccc4[nH]3)cc2)c1 | 5.32 |
| O=C(Nc1cc(Cl)c(Cl)cc1NC(=O)c1cccc(-c2ccccc2)c1O)c1cccc(-c2ccccc2)c1O | 0.97 |
| COc1ccc2ncc(F)c(CCN3CC(O)C(CNCc4ccc(F)cc4)C3)c2n1 (stereo not given) | 3.9 |
| COc1ccc2ncc(F)c(CCN3C[C@H](CNCc4cc(F)c5c(c4)NC(=O)CO5)[C@H](O)C3)c2n1 | 4.83 |
| COc1ccc2c(c1)CC(NCc1ccc(-c3ccc4nc[nH]c4c3)cc1)C2 (stereo not given) | 2.21 |
